In PubChem BioAssay (NCATS):
Inconclusive results are not listed. For part of these data: Entries with a potency or affinity are not part of this list. Activity calls are given as the source filed them. Unless noted, the rule behind the calls is not given here.

Tests used:
[1] = Ebola virus entry assay, green channel fluorescence
[2] = Ebola virus entry assay, reporter ratio channel; AC50: Channel type: primary unless noted; outcome: Channel type: primary unless noted
[3] = Ebola virus entry assay, blue channel (ratio component)
[4] = qHTS assay for measurement of the activity of small molecule inhibitors on Zika virus induced Caspase-3 activity in human iPSC derived neural progenitor cells (hNPCs) (AID 1224857; active = well fitted curve in the direction sought with a large enough effect; an effect the other way counts as inactive or inconclusive; note: nearly all actives have a fitted effect of over 65% in size); conditions: hNPCs ZIKV-induced caspase-3/7, Caspase-Glo luminescence, 6 h; series mostly up to 45.7 µM
Method in brief: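 Quantitative HTS format: human iPSC neural progenitors, 1 h compound pretreatment, ZIKV 2 FFU/cell for 6 h at 37 C. Percent inhibition derived from luminescent caspase-3/7 signal between uninfected and infected controls.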

[5] = qHTS assay for measurement of the activity of small molecule inhibitors on Zika virus induced Caspase-3 activity in human astrocytoma cells (AID 1224859; active = well fitted curve in the direction sought with a large enough effect; an effect the other way counts as inactive or inconclusive); conditions: SNB-19 ZIKV-induced caspase-3/7, luminescence, 6 h; series mostly up to 45.7 µM
Method in brief: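 Readout is luminescence from Caspase-Glo 3/7 added after a 6 h ZIKV infection (2 FFU/cell) of compound-pretreated (1 h) SNB-19 cells; data expressed as % inhibition versus uninfected and infected wells.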

[6] = Immunotoxin (HA22) sensitization/mitigation study. Vehicle arm (PBS) (AID 1159510); conditions: cancer cells viability with PBS vehicle (HA22 study); series mostly up to 46.1 µM
[7] = Immunotoxin (SS1P) sensitization/mitigation study. Vehicle arm (DMEM) (AID 1159513); conditions: cell viability with vehicle (DMEM); series mostly up to 46.1 µM
[8] = High-throughput drug toxicity screening in the BPDCN cell line Gen2.2 (AID 1224824); conditions: Gen2.2 BPDCN cells; at 45.8 µM (top of the series) unless noted;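 note: cells exposed to compounds for 48 h before reading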
Method in brief: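 Gen2.2, 500 cells/well, phenol red-free RPMI/10% FBS/Pen-Strep; 48 h cpd, 37 °C/5% CO2; CTG lum, 15 min RT. Norm: DMSO = 100%, bortezomib 9.2 uM final = 0%.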

[9] = High-throughput drug toxicity screening in the BPDCN cell line Cal-1 (AID 1224825); conditions: Cal-1 BPDCN cell viability, qHTS; at 45.8 µM (top of the series) unless noted
Method in brief: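 CellTiter-Glo luminescence after 48 h compound exposure; percent activity scaled with DMSO as 100% and bortezomib (9.2 uM final) as 0%. Cal-1 cells seeded at 500/well in RPMI, 10% FBS, no phenol red.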

[10] = qHTS Screen of the MIPE 4.0 Collection Against Ewings Sarcoma (RDES) (AID 1259252; active = well fitted curve in the direction sought with a large enough effect; an effect the other way counts as inactive or inconclusive; note: nearly all actives have a fitted effect of over 35% in size); conditions: RD-ES Ewing sarcoma viability, CellTiter-Glo, 48 h; series mostly up to 45.8 µM
Method in brief: (§1)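 Viability screen: 48 h incubation at 37C, 95% humidity, 5% CO2 with serially titrated compound, followed by CellTiter-Glo readout.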

[11] = qHTS Screen of the MIPE 4.0 Collection Against Ewings Sarcoma (TC71) (AID 1259253; active = well fitted curve in the direction sought with a large enough effect; an effect the other way counts as inactive or inconclusive; note: nearly all actives have a fitted effect of over 40% in size); conditions: TC71 Ewing sarcoma viability, CellTiter-Glo, 48 h; series mostly up to 45.8 µM
Method in brief: as §1

[12] = qHTS Screen of the MIPE 4.0 Collection Against Ewings Sarcoma (EW8) (AID 1259255; active = well fitted curve in the direction sought with a large enough effect; an effect the other way counts as inactive or inconclusive; note: nearly all actives have a fitted effect of over 35% in size); conditions: EW8 Ewing sarcoma viability, CellTiter-Glo, 48 h; series mostly up to 45.8 µM
Method in brief: as §1

[13] = qHTS Screen of the MIPE 4.0 Collection Against Ewings Sarcoma (TC32) (AID 1259256; active = well fitted curve in the direction sought with a large enough effect; an effect the other way counts as inactive or inconclusive; note: nearly all actives have a fitted effect of over 45% in size); conditions: TC32 Ewing sarcoma viability, CellTiter-Glo, 48 h; series mostly up to 45.8 µM
Method in brief: as §1

[14] = qHTS assay to identify small molecule inhibitors of chordoma cells - UCH-1 (AID 1259355; active = well fitted curve in the direction sought with a large enough effect; an effect the other way counts as inactive or inconclusive; note: nearly all actives have a fitted effect of over 55% in size); conditions: UCH-1 chordoma viability, CellTiter-Glo, 48 h, combination; series mostly up to 46.1 µM
Method in brief: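 Screening used approved and investigational drugs in 15-point titration against 800 seeded cells per well. A fixed combination of auranofin with camptothecin, doxorubicin, rubitecan and topotecan followed compound addition, and growth was scored by CellTiter-Glo after 48hr.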

[15] = qHTS assay to identify small molecule inhibitors of chordoma cells - UCH-2 (AID 1259356; active = well fitted curve in the direction sought with a large enough effect; an effect the other way counts as inactive or inconclusive); conditions: UCH-2 chordoma viability, CellTiter-Glo ATP luminescence, 48 h; series mostly up to 46.1 µM

Nc1nc(N)c(-c2ccccc2)s1
inactive: outcome [1] | outcome [2] | outcome [3]

CCCOC(=O)c1ccccc1
inactive: outcome [1] | outcome [2] | outcome [3]

O=C(Cn1ccnc1[N+](=O)[O-])NCc1ccccc1
inactive: outcome [1] | outcome [2] | outcome [3]

O=C(c1ccco1)N1CCNCC1
inactive: outcome [1] | outcome [2] | outcome [3]

O=c1[nH]c(=O)n([C@H]2C[C@H](O)[C@@H](CO)O2)cc1I
inactive: outcome [1] | outcome [2] | outcome [3]

O=S(=O)(O)CCS
inactive: outcome [1] | outcome [2] | outcome [3]

O=C(O)c1ccccc1-c1ccc(C(F)(F)F)cc1
inactive: outcome [1] | outcome [2] | outcome [3]

CC(=O)Nc1c(I)cc(I)c(C(=O)O)c1I
inactive: outcome [1] | outcome [2] | outcome [3]

O=C1CC2(CCCC2)CC(=O)N1
inactive: outcome [1] | outcome [2] | outcome [3]

CCOC(=O)c1ccc(O)c(O)c1
inactive: outcome [1] | outcome [2] | outcome [3]

CC1(C)O[C@H]2CC(=O)OC[C@]23[C@H]2CC[C@@]4(C)[C@H](c5ccoc5)OC(=O)[C@H]5O[C@]54[C@]2(C)C(=O)C[C@@H]13
inactive: outcome [1] | outcome [2] | outcome [3]

CN1C(C)(C)CCCC1(C)C
inactive: outcome [1] | outcome [2] | outcome [3]

NCCCC[C@H](N[C@@H](CCc1ccccc1)C(=O)O)C(=O)N1CCC[C@H]1C(=O)O
inactive: outcome [1] | outcome [2] | outcome [3]

CCCCCCCC(=O)[O-].CCCCCCCC(=O)[O-].[Zn+2]
inactive: outcome [1] | outcome [2] | outcome [3]

O=C(O)COc1nn(Cc2ccccc2)c2ccccc12
inactive: outcome [1] | outcome [2] | outcome [3]

O=c1[nH]c(=O)n([C@H]2O[C@H](CO)[C@@H](O)[C@@H]2O)cc1/C=C\Br
inactive: outcome [1] | outcome [2] | outcome [3]

CCC(Cc1c(I)cc(I)c(N)c1I)C(=O)O (stereo not given)
inactive: outcome [1] | outcome [2] | outcome [3]

O=C(O)CCC(=O)O
inactive: outcome [1] | outcome [2] | outcome [3]

CC12CCC(CC1)C(C)(C)O2
inactive: outcome [1] | outcome [2] | outcome [3]

CCCCOC(=O)CC(CC(=O)OCCCC)(OC(C)=O)C(=O)OCCCC
inactive: outcome [1] | outcome [2] | outcome [3]

C[C@@H](O)[C@H]1C(=O)N2C(C(=O)O)=C(SCCN=CN)C[C@H]12
inactive: outcome [1] | outcome [2] | outcome [3]

COC(=O)/C=C\C(=O)OC
inactive: outcome [1] | outcome [2] | outcome [3]

CCO[C@H](Cc1ccc(OCCc2ccc(OS(C)(=O)=O)cc2)cc1)C(=O)O
inactive: outcome [1] | outcome [2] | outcome [3]

O=C(O)c1ccc(=O)[nH]c1
inactive: outcome [1] | outcome [2] | outcome [3] | outcome [4] | outcome [5]

Oc1ccccc1
inactive: outcome [1] | outcome [2] | outcome [3]

COC(=O)C1=C(C)NC(C)=C(C(=O)OCCc2ccc(N3CCN(C(c4ccccc4)c4ccccc4)CC3)cc2)C1c1cccc([N+](=O)[O-])c1 (stereo not given)
inactive: outcome [1] | outcome [2] | outcome [3]

COc1cc(C(=O)NC2CCCNC2)cc(OC)c1OC (stereo not given)
inactive: outcome [1] | outcome [2] | outcome [3]

CCCc1nn(C)c2c(=O)[nH]c(-c3cc(S(=O)(=O)N4CCN(C)CC4)ccc3OCC)nc12
inactive: outcome [1] | outcome [2] | outcome [3] | Potency [6] | Potency [7]

Nc1ccc(C(=O)OCC(O)CO)cc1 (stereo not given)
inactive: outcome [1] | outcome [2] | outcome [3]

C[N+]1(CCF)[C@@H]2CC[C@H]1CC(OC(=O)C(O)(c1ccccc1)c1ccccc1)C2 (stereo not given in full)
inactive: outcome [1] | outcome [2] | outcome [3] | outcome [4] | outcome [5]

Cc1cc(OI)c(C(C)C)cc1-c1cc(C(C)C)c(OI)cc1C
inactive: outcome [1] | outcome [2] | outcome [3]

COP(=S)(OC)Oc1cc(Cl)c(Cl)cc1Cl
inactive: outcome [1] | outcome [2] | outcome [3] | outcome [4] | outcome [5]

CC1(C)C(C=C(Cl)Cl)C1C(=O)OC(C#N)c1cccc(Oc2ccccc2)c1 (stereo not given)
inactive: outcome [1] | outcome [2] | outcome [3] | outcome [4] | outcome [5]

CC(=O)C1CCOC1=O (stereo not given)
inactive: outcome [1] | outcome [2] | outcome [3] | outcome [4] | outcome [5]

COc1ccc(/C=N/NC(=O)c2ccncc2)cc1OC
inactive: outcome [1] | outcome [2] | outcome [3]

Nc1ccccc1
inactive: outcome [1] | outcome [2] | outcome [3] | outcome [4] | outcome [5]

CN1C(=O)COc2c(C(=O)NC3CN4CCC3CC4)cc(Cl)cc21 (stereo not given)
inactive: outcome [1] | outcome [2] | outcome [3] | outcome [4] | outcome [5] | Potency [10] | Potency [11] | outcome [12] | Potency [13] | outcome [14] | outcome [15]
120%: viability (% of control) [9]
212%: cell viability, % of control (lower = more cytotoxic) [8]
